Data taken from the supplement of paper PMC10849652.
About 7,900 targets were measured; listed, in parts, are those with a hit and a random draw of the rest. About 0.6% of all pairs of compound and target were hits.

Assays:
Experiment in all cases: log2 fold change, soluble protein after heating vs DMSO (PISA); higher = thermal stabilisation; K562 cells, 10 uM, 30 min; active = over 0.2 and 3.5 SD of the protein, either way, in both replicates (recomputed)
[1] = biological target: AAGAB (UniProt Q6PD74)
AAGAB, sequence (Q6PD74 whole entry, looked up): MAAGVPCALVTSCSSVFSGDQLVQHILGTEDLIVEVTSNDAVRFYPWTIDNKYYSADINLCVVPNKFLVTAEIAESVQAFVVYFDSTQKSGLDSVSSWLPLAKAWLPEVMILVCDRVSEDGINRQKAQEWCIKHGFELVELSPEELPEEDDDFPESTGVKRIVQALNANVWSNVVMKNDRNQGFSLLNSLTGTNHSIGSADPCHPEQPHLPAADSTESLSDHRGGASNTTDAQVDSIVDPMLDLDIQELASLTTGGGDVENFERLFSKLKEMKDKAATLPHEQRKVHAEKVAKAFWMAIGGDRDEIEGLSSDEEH
Outline: (§1)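 Soluble protein was quantified by TMTpro 16plex LC-MS/MS after channel sums were equalised. It was obtained as the supernatant after 21,000xg for 90 min from pooled aliquots of K562 cells (2×10^6 cells/mL, 10 μM compound, 30 min) heated for 3 min across 48°C-58°C and extracted in PBS with 0.5% NP-40 at 4°C. Thermal stability values are relative to control samples and come from duplicates. They are given as log2 fold changes.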

[2] = biological target: AAK1 (UniProt A0A096LP25)
Outline: as §1

[3] = biological target: AAK1 (UniProt Q2M2I8)
AAK1 (UniProt Q2M2I8), sequence (Q2M2I8 whole entry, looked up): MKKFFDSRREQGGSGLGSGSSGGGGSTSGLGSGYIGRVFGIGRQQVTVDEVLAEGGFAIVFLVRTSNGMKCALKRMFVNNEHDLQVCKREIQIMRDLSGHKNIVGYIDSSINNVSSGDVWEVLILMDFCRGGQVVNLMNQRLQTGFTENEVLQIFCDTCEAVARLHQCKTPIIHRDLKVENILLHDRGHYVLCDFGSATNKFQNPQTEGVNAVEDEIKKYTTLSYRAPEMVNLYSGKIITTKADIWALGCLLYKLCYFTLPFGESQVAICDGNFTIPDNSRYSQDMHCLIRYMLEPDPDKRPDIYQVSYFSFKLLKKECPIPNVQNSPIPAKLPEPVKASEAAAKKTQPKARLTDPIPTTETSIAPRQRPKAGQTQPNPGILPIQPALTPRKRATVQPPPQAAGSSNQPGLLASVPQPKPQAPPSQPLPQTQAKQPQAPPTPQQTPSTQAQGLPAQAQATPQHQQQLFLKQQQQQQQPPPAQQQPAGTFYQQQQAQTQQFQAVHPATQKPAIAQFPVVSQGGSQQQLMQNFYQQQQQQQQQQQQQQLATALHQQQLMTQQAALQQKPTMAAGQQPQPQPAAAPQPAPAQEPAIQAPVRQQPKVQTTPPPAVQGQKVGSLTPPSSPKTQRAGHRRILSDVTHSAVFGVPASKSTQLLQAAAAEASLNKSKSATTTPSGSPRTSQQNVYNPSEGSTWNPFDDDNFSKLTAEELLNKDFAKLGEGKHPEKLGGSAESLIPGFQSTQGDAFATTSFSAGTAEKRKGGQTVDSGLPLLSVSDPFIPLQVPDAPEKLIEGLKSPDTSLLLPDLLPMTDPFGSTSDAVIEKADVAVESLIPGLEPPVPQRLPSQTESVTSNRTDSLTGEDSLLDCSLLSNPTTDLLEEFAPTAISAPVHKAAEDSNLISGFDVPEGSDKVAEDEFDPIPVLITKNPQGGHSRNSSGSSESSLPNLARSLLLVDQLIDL
Outline: as §1

Measured: log2 fold change

CN(CCOc1ccc(C[C@@H]2SC(=O)NC2=O)cc1)c1ccccn1 (racemic) [rosiglitazone]
inactive: [1] 0.029 | [2] 0.107 | [3] 0.04

COc1cc2ncnc(Nc3ccc(F)c(Cl)c3)c2cc1OCCCN1CCOCC1 [gefitinib]
inactive: [1] -0.027 | [2] -0.049 | [3] -0.097

CCn1cc(-c2ccnc3[nH]c(-c4cccc(CN(C)C)c4)cc23)c(-c2ccc(NC(=O)N(C)C)cc2)n1
inactive: [1] -0.018 | [2] -0.031 | [3] -0.141

Cc1cn(-c2cc(NC(=O)c3ccc(C)c(Nc4nccc(-c5cccnc5)n4)c3)cc(C(F)(F)F)c2)cn1 [nilotinib]
inactive: [1] -0.077 | [2] -0.084 | [3] 0.027

CON(C)C(=O)N1N=C(c2cc(F)ccc2F)S[C@@]1(CCCN)c1ccccc1 [filanesib]
inactive: [1] 0.041 | [2] -0.01 | [3] -0.108

Cc1ccc(C(=O)N(CCCN)[C@@H](c2nc3cc(Cl)ccc3c(=O)n2Cc2ccccc2)C(C)C)cc1 [ispinesib]
inactive: [1] -0.017 | [2] 0.011 | [3] 0.091

O=C1NC(=NCc2cccs2)S/C1=C\c1ccc2ncccc2c1
inactive: [1] -0.059 | [2] 0.234 | [3] 0.339

CCCCN(Cc1ccc(C(=O)NO)cc1)C(=O)Nc1ccccc1 [Nexturastat A]
inactive: [1] 0.109 | [2] 0.068 | [3] -0.021
